Results as given in PubChem BioAssay AID488969 (Vanderbilt High Throughput Screening Facility, 2010).
Over roughly 110,000 compounds, “z-score” has its median near -0.1; the highest 2% begin near 2. This is one part of a sample in which the highest values are shown more often than they occur. Active and inactive are the calls of the source.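 The calls were made as follows: active = z-score in the third read window above 3 or below -3; inactive = the rest.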

Target: Metabotropic glutamate receptor 8 (Rattus norvegicus) (UniProt P70579)
Sequence (P70579 whole entry, looked up): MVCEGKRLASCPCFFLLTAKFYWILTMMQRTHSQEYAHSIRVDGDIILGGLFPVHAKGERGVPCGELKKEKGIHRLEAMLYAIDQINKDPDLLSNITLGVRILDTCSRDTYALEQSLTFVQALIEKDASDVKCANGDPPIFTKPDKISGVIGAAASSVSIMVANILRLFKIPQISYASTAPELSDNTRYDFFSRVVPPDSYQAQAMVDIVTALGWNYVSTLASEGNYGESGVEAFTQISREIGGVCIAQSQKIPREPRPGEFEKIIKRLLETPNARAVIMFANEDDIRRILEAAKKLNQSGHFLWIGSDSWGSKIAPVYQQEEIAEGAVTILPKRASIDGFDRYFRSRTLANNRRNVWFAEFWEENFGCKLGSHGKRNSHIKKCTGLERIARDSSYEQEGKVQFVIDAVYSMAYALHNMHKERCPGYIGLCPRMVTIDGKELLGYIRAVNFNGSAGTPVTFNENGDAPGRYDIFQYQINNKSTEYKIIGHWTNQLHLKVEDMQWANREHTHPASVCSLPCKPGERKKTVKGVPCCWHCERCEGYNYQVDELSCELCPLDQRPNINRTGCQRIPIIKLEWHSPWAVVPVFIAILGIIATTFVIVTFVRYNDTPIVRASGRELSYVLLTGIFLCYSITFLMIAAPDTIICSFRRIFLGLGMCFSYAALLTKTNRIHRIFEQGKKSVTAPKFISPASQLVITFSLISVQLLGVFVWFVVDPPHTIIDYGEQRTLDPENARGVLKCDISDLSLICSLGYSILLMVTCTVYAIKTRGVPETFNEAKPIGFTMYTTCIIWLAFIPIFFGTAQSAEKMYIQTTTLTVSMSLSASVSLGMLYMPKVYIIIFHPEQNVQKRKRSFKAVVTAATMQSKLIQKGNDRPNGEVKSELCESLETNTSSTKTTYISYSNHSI
Test: mGluR8 Gi/Go-coupled signaling modulation – cell-based, rat, thallium flux, HTS, primary screen (AID 488969)
Settings: HEK293 rat mGluR8, GIRK (G protein-gated inwardly rectifying potassium channel) thallium flux, FluoZin2; at 10 µM; stronger effect = higher value; submaximal glutamate (EC20) added with thallium

Row | SMILES | z-score
1 | Cc1occc1-c1nnc(SCC(=O)N(C)CCC#N)n1N | 0.286
2 | O=c1c(-c2nnc(SCc3ccc(Cl)cc3)o2)cccn1Cc1ccccc1 | 0.618
3 | Cc1ccc(/C=N/n2c(-c3ccncc3)n[nH]c2=S)cc1 | 0.0356
4 | COC(=O)Cn1c(CN2CCc3ccccc3C2)nc2c1c(=O)n(C)c(=O)n2C | 5.81 (active)
5 | O=C(CSc1nnc(Cc2ccccc2)n1-c1ccc(F)cc1)N1CCOCC1 | 0.477
6 | COc1cc(NC(=O)CS(=O)(=O)c2ccccc2)cc(OC)c1OC | 1.2
7 | O=C(Nc1ccccc1)N1CCCc2ccccc21 | -0.0768
8 | CCOC(=O)C1C(=O)C=C(/C=C/c2ccccc2)CC1c1ccc(Cl)cc1 (stereo unspecified) | -0.123
9 | COc1ccc(C(=O)Cn2c(Br)nc3c2c(=O)n(C)c(=O)n3C)cc1OC | -0.137
10 | COc1cccc(-c2noc(C3CCCN(S(=O)(=O)c4cccc(Cl)c4C)C3)n2)c1 (stereo unspecified) | 0.354
11 | c1ccc2c(c1)CCCN2c1nc2ccccc2n2cnnc12 | -0.203
12 | Cc1ccc(C(=O)CCC(=O)Nc2cccnc2)cc1C | -0.25
13 | CCOC(=O)N1CCN(C(=O)N2CCOCC2)CC1 | 0.275
14 | CC(C)(C)c1ccc(C(=O)NCc2cccnc2)cc1 | 0.116
15 | COc1ccc2c(c1)c1nc3ccccc3nc1n2Cc1ccc(OC(C)C)c(OC)c1 | -0.644
16 | CC(NC(=O)COc1ccccc1)C(=O)NC1=NCCS1 (stereo unspecified) | 3.96 (active)
17 | Cc1ccc(-c2nc3ncccc3o2)cc1NC(=O)Cc1ccc(Cl)cc1 | 0.497
18 | Cc1ccc(SCCCn2cncn2)cc1 | -0.0811
19 | CCOc1nc(Nc2ccc(OC)cc2)nc(OCC)n1 | -1.62
20 | O=S1(=O)CC(N2CCOCC2)c2ccccc21 (stereo unspecified) | -0.0158
21 | COc1ccc2nc(NC(=S)N(C)C)sc2c1 | 14.8 (active)

Row | SMILES | z-score
22 | CC(C)=CC[N+]1(C)CCCCC1 | 1.14
23 | O=S(=O)(Cc1ccccc1Cl)CC(O)COc1ccccc1Cl (stereo unspecified) | -0.273
24 | C/C(=N\NC(=O)C(=O)Nc1cccc(C(F)(F)F)c1)c1ccc(Cl)s1 | 0.376
25 | CCOC(=O)N1CCC(n2c(=S)[nH]c3ccccc3c2=O)CC1 | 0.582
26 | COc1ccc(-c2nnc(SCc3nnc(-c4ccc(Cl)cc4)o3)n2-c2ccccc2)cc1 | -1.79
27 | O=c1c2c3c(sc2nc2n1CCCCC2)CCC3 | -0.21
28 | CC(=O)O/N=C(/c1nonc1N)N1CCN(c2ccc([N+](=O)[O-])cc2Cl)CC1 | -0.222
29 | O=C(/C=C/c1ccc(Cl)cc1Cl)NC(=S)Nc1ccc(CN2CCOCC2)cc1 | 0.0804
30 | Cc1cc(C(=O)NCC(=O)OCC(=O)N(C)C2CCCCC2)ccc1[N+](=O)[O-] | 0.828
31 | Cc1cccnc1NC(=O)Nc1cccs1 | -0.232
32 | Cc1ccsc1C(=O)NNC(=O)Nc1ccc(Cl)c(Cl)c1 | -0.13
33 | C#CC(CO)N(CCN(Cc1ccccc1)C(C#C)CO)Cc1ccccc1 (stereo unspecified) | 2.19
34 | CN(C1CCS(=O)(=O)C1)S(=O)(=O)c1ccc(C2CCCCC2)cc1 (stereo unspecified) | 0.314
35 | CCN(CC)C(=S)SCC(=O)Nc1nc(=O)c2ccccc2s1 | 5.2 (active)
36 | Cc1cc2cc(C)c3nnc(SCC(=O)N4CCc5ccccc54)n3c2cc1C | -0.31
37 | CCOC(=O)CSc1c(-c2ccccc2)c2cc(Cl)ccc2[nH]c1=O | -0.516
38 | Oc1ccc2ccccc2c1/C=N/c1nccs1 | 0.277
39 | CCN(CC)c1ccc2cc(-c3nnc(-c4ccccc4)o3)c(=O)oc2c1 | 2.42
40 | COC(=O)NC(=S)Nc1ccc(Oc2ccc(Cl)cc2Cl)c(Cl)c1 | 3.69 (active)
41 | Cc1cccc(OCCCSc2nc3ccccc3[nH]2)c1 | 0.357
42 | CN(C)C(CNS(=O)(=O)c1ccc(Cl)cc1)c1cccnc1 (stereo unspecified) | -0.0299

Row | SMILES | z-score
43 | COc1ccccc1-n1c(=O)[nH]c2c(C(N)=O)nc(C3CCCCC3)nc21 | -0.356
44 | C=CCOC(=O)C1=C(C)NC(SCC)=C(C#N)C1c1ccc(Cl)cc1 (stereo unspecified) | 0.285
45 | COc1ccc(/C(C)=N/NC(=S)NCc2ccco2)cc1 | 4.34 (active)
46 | Cc1ccccc1C(=O)NC(=S)Nc1sc2c(c1C#N)CCCC2 | 5.02 (active)
47 | NC(=S)N/N=C/c1ccc(-c2cc(Cl)cc(Cl)c2)o1 | 0.987
48 | Cc1cc(C)c2c(N)c3ccccc3nc2n1 | -0.0162
49 | Cc1cc(SCC(=O)c2cc(C)n(C)c2C)nc2ccccc12 | -0.0351
50 | Cc1ccc(-n2nnnc2SCC(=O)Nc2cccc(NC(=O)c3ccco3)c2)cc1C | 1.39
51 | COc1ccc(-c2cc(C(=O)OCC(=O)N3CCCC3)c3ccccc3n2)cc1 | -0.231
52 | CC1SCC(=O)N(CC(=O)NCc2ccccc2)C1=O (stereo unspecified) | -0.233
53 | Cn1c(=O)n(C)c2cc(S(=O)(=O)N3CCOCC3)ccc21 | -0.185
54 | Cc1cccc(-c2nc(=S)c3c(o2)CCCC3)c1 | 0.856
55 | CCCN(Cc1ccc(N(CC)CC)cc1)CC1CC1 | 2.1
56 | COc1ccc(S(=O)(=O)N(Cc2nc3ccccc3c(=O)[nH]2)C2CCCC2)cc1 | 2.49
57 | COc1ccc(-c2nc(NC(=O)CSc3nnc4ccccn34)ns2)cc1 | -0.0274
58 | CCCN1CCN(C(=S)Nc2ccccc2C(F)(F)F)CC1 | 2.17
59 | COc1ccc(-c2noc(CSc3nnc(Cc4ccccc4)n3-c3ccc(Cl)cc3)n2)cc1 | 0.663
60 | COc1cccc(N2CCN(CC(=O)C34CC5CC(CC(C5)C3)C4)CC2)c1 | 0.0526
61 | O=C(Cc1cccs1)Nc1cccnc1 | 3.36 (active)
